Results filed as inconclusive are left out. The source made the active and inactive calls. The calls were made as follows: active = hit-call score of the fitted dose curve at least 0.9, where 1 is the maximum; inconclusive = response in the unintended direction; inactive = score below 0.9.
Target: Estrogen receptor (Homo sapiens) (UniProt P03372)
Assay: CCTE_Deisenroth_AIME_384WELL_LUC_Inactive: CCTE's 384-well Estrogen Receptor Transactivation Assay without AIME metabolic competence (ERTA luciferase; metabolism negative), Deisenroth Lab (AID 2284038);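 also: hits raise estrogen receptor luciferase signal so potencies reflect agonists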
Procedure: CCTE_Deisenroth_AIME_384WELL (AIME metabolism assay) is a cell-based, single-readout assay that uses VM7Luc4E2, a human mammary gland/breast cell line, with measurements taken at 24 hour after chemical dosing in a 384-well plate.CCTE_Deisenroth_AIME_384WELL_LUC_Inactive is one of four assay components measured or calculated from the CCTE_Deisenroth_AIME_384WELL assay. It is designed to make measurements of luciferase induction, a form of inducible reporter, as detected with bioluminescence signals by luciferase-coupled ATP quantitation technology.CCTE_Deisenroth_AIME_384WELL_LUC_Inactive is a component of the CCTE_Deisenroth_AIME_384WELL assay that measures the effect of retroftting the VM7Luc ERTA assay with the Alginate Immobolization of Metabolic Enzymes (AIME) metabolism method. AIME is optimized to impart phase I hepatic metabolism using phenobarbital/beta-naphthoflavone induced hepatic S9 from male Sprague Dawley rats. Parent chemicals are incubated for 2 hours in the AIME assay prior to transfer to the VM7Luc ERTA assay plate. […] This endpoint evaluates reporter induction in metabolism negative mode. Using a type of inducible reporter in VM7Luc cells, gain-of-signal activity can be used to understand changes in the reporter gene as they relate to xenobiotic metabolism and the gene ESR1. This assay endpoint, CCTE_Deisenroth_AIME_384WELL_LUC_Inactive, was analyzed in the positive analysis fitting direction relative to 17beta-estradiol as the positive control in the ERTA assay. To generalize the intended target to other relatable targets, this assay endpoint is annotated to the nuclear receptor intended target family, where the subfamily is steroidal.
The AIME procedure consists of a preparative "pre-stamping" step using a barium chloride/poly-L-lysine (PLL) solution followed by "stamping" the lid in alginate-hepatic S9 (metabolism positive) or alginate-water (metabolism negative) to form microspheres. Once stamping is completed, the AIME lids are placed in duplicate microplates (metabolism positive or negative) containing chemical solutions and incubated for two hours to facilitate metabolic reactions. The conditioned medium, containing parent chemical or metabolites, is then transferred to the cell-based VM7Luc Estrogen Receptor Transactivation Assay (ERTA) for 24 hours. A typical experimental design tests a 10-point concentration series (0.002 - 200 uM) for 8 compounds (96-well format)1 or 32 compounds (384-well format)2 in single technical replicate. AIME assay controls include trans-stilbene (bioactivated control) and ethylparaben (bioinactivated control). ERTA assay plate controls include 17-beta estradiol (positive control) and DMSO (solvent control). Experiments typically comprise a minimum of four experimental replicates (n=4).

Estrogen receptor (Homo sapiens), sequence (P03372 whole entry, looked up): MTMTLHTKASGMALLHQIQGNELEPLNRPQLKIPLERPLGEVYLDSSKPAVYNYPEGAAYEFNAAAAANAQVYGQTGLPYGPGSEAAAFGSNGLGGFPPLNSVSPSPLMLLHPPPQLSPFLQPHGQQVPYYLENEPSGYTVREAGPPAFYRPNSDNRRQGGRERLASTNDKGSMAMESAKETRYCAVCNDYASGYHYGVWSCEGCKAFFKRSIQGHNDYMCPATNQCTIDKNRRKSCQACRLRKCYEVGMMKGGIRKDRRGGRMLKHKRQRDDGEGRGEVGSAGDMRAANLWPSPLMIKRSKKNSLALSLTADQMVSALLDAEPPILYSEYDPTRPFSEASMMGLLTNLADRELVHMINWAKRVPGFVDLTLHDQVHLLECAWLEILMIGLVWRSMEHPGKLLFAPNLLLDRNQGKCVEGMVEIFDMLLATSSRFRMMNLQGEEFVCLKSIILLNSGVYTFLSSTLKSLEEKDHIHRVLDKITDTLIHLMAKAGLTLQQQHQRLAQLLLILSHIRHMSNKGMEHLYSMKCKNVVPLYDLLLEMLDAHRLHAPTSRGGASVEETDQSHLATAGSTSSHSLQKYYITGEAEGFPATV

**Q.** For CC(C)CC(C)O (configuration not stated), which outcome is on record?
**A.** inactive

**Q.** With CCOc1ccc2[nH]cc(C(=O)NCc3ccccc3)c(=O)c2n1 as the compound, how does the outcome read?
**A.** inactive

**Q.** CCn1nc(C)c2c1C(=O)NCC(c1ccc(O)cc1)=N2 was tested. Which outcome did it give?
**A.** inactive

**Q.** OCCOCCOCCO was tested. Which outcome did it give?
**A.** inactive

**Q.** How did the outcome turn out when OCC(CO)(CO)CO was run?
**A.** inactive

**Q.** How did the outcome turn out when c1ccc2ncccc2c1 was run?
**A.** inactive

**Q.** For O=C1CN(N=Cc2ccc([N+](=O)[O-])o2)C(=O)N1, which outcome is on record?
**A.** inactive

**Q.** Which outcome does the source give for c1ccc2c(c1)-c1cccc3c1c-2cc1ccccc13 here?
**A.** inactive

**Q.** For c1ccc(C(O[C@@H]2CCCN(CCc3ccc4c(c3)OCO4)C2)c2ccccc2)cc1, which outcome is on record?
**A.** inactive

**Q.** For COS(C)(=O)=O, which outcome is on record?
**A.** inactive

**Q.** For CCOC(N)=O, which outcome is on record?
**A.** inactive

**Q.** With CCCCC(CC)C(=O)OCCOCCOCCOC(=O)C(CC)CCCC (configuration not stated) as the compound, how does the outcome read?
**A.** inactive

**Q.** How did the outcome turn out when CC(=O)c1ccccc1 was run?
**A.** inactive

**Q.** CCCCCOC(C)=O was tested. Which outcome did it give?
**A.** inactive

**Q.** With C[C@@H](Oc1ccc(CNC(=O)c2cccnc2Oc2ccc3c(c2)OCO3)c(F)c1)C(=O)O as the compound, how does the outcome read?
**A.** inactive

**Q.** Which outcome does the source give for COc1cc2c(c(OC)c1OC)-c1ccc(OC)c(=O)cc1[C@@H](NC(C)=O)CC2 here?
**A.** inactive

**Q.** Which outcome does the source give for CCc1cccc(CC)c1N here?
**A.** inactive

**Q.** Which outcome does the source give for CCCCOC(=O)c1ccccc1 here?
**A.** inactive

**Q.** Which outcome does the source give for CC(C)CCCCCCOC(=O)C1CCCCC1C(=O)OCCCCCCC(C)C (configuration not stated) here?
**A.** inactive

**Q.** For CC(C)c1nnc2ccc(-c3ocnc3-c3cc(F)ccc3F)cn12, which outcome is on record?
**A.** inactive

**Q.** How did the outcome turn out when OCc1ccccc1 was run?
**A.** inactive

**Q.** Which outcome does the source give for CCCc1ccccc1 here?
**A.** inactive

Reference: PubChem BioAssay (EPA / NIEHS)
